Laboratory results as given in PubChem BioAssay.
Active and inactive are the calls of the source. Unless noted, how the calls were made is not given here.

Columns and labels:
[1] = anti-His antibody binders, primary screen, artefact control for SMM control protein annotation, biochemical, small-molecule microarray, 635 nm fluorescence (AID 1128); settings: anti-His Alexa647 antibody binding, higher = more signal;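 further: score merges feature fluorescence with signal-to-noise for each printed compound spot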
[2] = system: Human papillomavirus type 1a E7 protein (residues 1-88); test: HPV1a E7 small-molecule binders, primary screen, biochemical, small-molecule microarray, residues 1-88, 635 nm (AID 1129); settings: small-molecule microarray binding, fluorescence 635 nm; higher = more signal
[3] = molecular target: Focal adhesion kinase 1 (Homo sapiens) (UniProt Q05397); test: small-molecule microarray binders of FAK, primary screen, biochemical, 635/667 nm fluorescence, BSA, DTT (AID 1130); settings: PTK2 binding, 635 nm fluorescence, higher = more signal;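 further: composite of spot emission at 667 nm and signal to noise over triplicate slides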
[4] = system: Fibrinogen (Alexa647-labelled); test: fibrinogen binders on compound microarrays, profiling panel, artefact control for SMM control-protein annotation, biochemical, small-molecule microarray, 635/667 nm fluorescence (AID 1131); settings: fibrinogen-A647 binding fluorescence, higher = more signal;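 further: z-score merges 667 nm fluorescence with per-spot signal-to-noise over triplicate slides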
[5] = molecular target: Follistatin (Homo sapiens) (UniProt P19883); test: follistatin binders on small-molecule microarrays, primary screen, biochemical, small-molecule microarray, 635/667 nm fluorescence (AID 1132); settings: FST binding, 635 nm fluorescence, higher = more signal
[6] = molecular target: Fibroblast growth factor 2 (Homo sapiens) (UniProt P09038); test: FGF2 binders on small-molecule microarrays, primary screen, biochemical, small-molecule microarray, 635/667 nm fluorescence (AID 1133); settings: small-molecule microarray binding, FGF2, fluorescence 635/667; higher = more signal
[7] = mitochondrial membrane potential change in A549 cells, profiling panel, cell-based, JC-1 fluorescence, basal, 24 h, 100 nL (AID 1138); settings: higher = more signal;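 further: A549 lung adenocarcinoma cells under basal conditions with no added stimulus; test concentration not given here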
[8] = system: Lefty1; test: Lefty1 binders on small-molecule microarrays, primary screen, biochemical, small-molecule microarray, 635/667 nm fluorescence (AID 1139); settings: small-molecule microarray binding, fluorescence 635/667; higher = more signal
[9] = system: wheat germ agglutinin (Triticum aestivum), Alexa647-labelled; test: wheat germ agglutinin binders on compound microarrays, profiling panel, artefact control for SMM control-protein annotation, biochemical, small-molecule microarray, 635/667 nm fluorescence (AID 1140); settings: WGA-A647 binding, 635 nm fluorescence, higher = more signal;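 further: score merges 667 nm feature emission with signal to noise over triplicate slides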
[10] = molecular target: Luciferin 4-monooxygenase (Photinus pyralis) (UniProt P08659); test: firefly luciferase enzyme inhibitors, primary screen, biochemical, luminescence, purified enzyme, 2006 set (AID 1141); settings: SteadyGlo luminescence, 30 min, higher = more signal, called active from +8 up or from −8 down;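 further: cell-free assay with purified firefly luciferase at 100 ng per well in PBS; test concentration not given here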
[11] = system: Wnt5a (protein binding on small-molecule microarray); test: Wnt5a binders on small-molecule microarray, primary screen, biophysical, 635/667 nm fluorescence (AID 1142); settings: 635 nm fluorescence, higher = more signal;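 further: fluorescence read at 667 nm with signal to noise per printed feature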
[12] = cell viability in Huh7 cells, primary screen, cytotoxicity control for HCV replication inhibitor project, CellTiter-Glo luminescence, basal, 48 h (AID 1143); settings: Huh7 HCV replicon, higher = more signal, called active from +8 up or from −8 down;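 further: Huh7 hepatoma cells carrying a hepatitis C replication reporter with no stimulus; test concentration not given here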
[13] = P. aeruginosa biofilm formation inhibitors, primary screen, PAO1 strain, BacTiter-Glo luminescence, LB-PBS (AID 1144); settings: 12 h, higher = more signal
[14] = CREB reporter modulators without forskolin, primary screen, cell-based, PC12, CRE-LacZ reporter, unstimulated (AID 1145); settings: no forskolin, luminescence, 4.5 h, higher = more signal, called active from +8 up or from −8 down
[15] = CREB reporter modulators under forskolin, primary screen, cell-based, PC12, CRE-LacZ reporter, forskolin-stimulated (AID 1146); settings: luminescence, 4.5 h, higher = more signal, called active from +8 up or from −8 down;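 further: PC12 cells with 6xCRE LacZ reporter stimulated by forskolin 10 µM; beta-galactosidase reporter signal reflecting CREB driven transcription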
[16] = molecular target: Streptavidin (Streptomyces avidinii) (UniProt P22629); test: streptavidin binders on small-molecule microarray, primary screen, artefact control for SMM compound annotation, biophysical, 635/667 nm fluorescence (AID 1147); settings: streptavidin binding, higher = more signal;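 further: signal reflects streptavidin binding to arrayed compounds as a control protein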
[17] = small-molecule binders of probe aInhba, primary screen, biochemical, small-molecule microarray, 635/667 nm fluorescence (AID 1148); settings: higher = more signal;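 further: score merges 667nm spot fluorescence with signal-to-noise for antibody binding to printed compounds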
[18] = molecular target: Torsin-1A (Homo sapiens) (UniProt O14656); test: torsin A binders from cell lysate, primary screen, small-molecule microarray, wild-type, 635/667 nm (AID 1149); settings: COS7 hTOR1A-WT lysate, 635 nm fluorescence, higher = more signal
[19] = molecular target: Torsin-1A (Homo sapiens) (UniProt O14656); test: small-molecule binders of mutant TOR1A in lysate, primary screen, cell lysate, small-molecule microarray, COS7 lysate, 635/667 nm fluorescence (AID 1150); settings: COS7 hTOR1A mutant lysate, 635 nm fluorescence, higher = more signal;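 further: score pools 667 nm emission and signal to noise measuring lysate protein binding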
[20] = system: Sonic hedgehog protein (Shh); test: small-molecule binders of Shh protein, primary screen, biochemical, small-molecule microarray, 635/667 nm fluorescence (AID 1151); settings: small-molecule microarray binding, 635 nm fluorescence; higher = more signal;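 further: Shh protein binding to compounds spotted on small-molecule microarray slides; score combines spot fluorescence intensity with signal-to-noise across triplicate slides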

Fibroblast growth factor 2 (Homo sapiens), sequence (P09038 whole entry, looked up): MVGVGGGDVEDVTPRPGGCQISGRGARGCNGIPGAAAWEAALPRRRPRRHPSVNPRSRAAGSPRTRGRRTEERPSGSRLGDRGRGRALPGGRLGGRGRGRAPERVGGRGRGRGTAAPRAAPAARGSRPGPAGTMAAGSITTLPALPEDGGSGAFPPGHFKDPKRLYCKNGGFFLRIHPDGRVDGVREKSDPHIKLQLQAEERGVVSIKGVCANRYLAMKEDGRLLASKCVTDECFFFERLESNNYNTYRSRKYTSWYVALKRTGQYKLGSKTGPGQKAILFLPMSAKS
Luciferin 4-monooxygenase (Photinus pyralis), sequence (P08659 whole entry, looked up): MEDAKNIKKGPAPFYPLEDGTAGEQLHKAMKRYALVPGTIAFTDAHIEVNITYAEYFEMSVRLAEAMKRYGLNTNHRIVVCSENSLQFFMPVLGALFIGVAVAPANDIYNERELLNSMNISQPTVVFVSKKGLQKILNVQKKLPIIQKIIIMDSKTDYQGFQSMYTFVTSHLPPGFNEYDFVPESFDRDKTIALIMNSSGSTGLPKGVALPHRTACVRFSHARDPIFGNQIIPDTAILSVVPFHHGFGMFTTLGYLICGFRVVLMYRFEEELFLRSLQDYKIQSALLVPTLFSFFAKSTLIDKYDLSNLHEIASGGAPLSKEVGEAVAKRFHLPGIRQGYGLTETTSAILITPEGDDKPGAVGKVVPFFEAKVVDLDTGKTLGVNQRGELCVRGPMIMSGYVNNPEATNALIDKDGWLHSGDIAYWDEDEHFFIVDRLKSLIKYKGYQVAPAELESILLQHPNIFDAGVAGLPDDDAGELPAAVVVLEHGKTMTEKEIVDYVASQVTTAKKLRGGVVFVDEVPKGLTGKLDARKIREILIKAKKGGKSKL
Follistatin (Homo sapiens), sequence (P19883 whole entry, looked up): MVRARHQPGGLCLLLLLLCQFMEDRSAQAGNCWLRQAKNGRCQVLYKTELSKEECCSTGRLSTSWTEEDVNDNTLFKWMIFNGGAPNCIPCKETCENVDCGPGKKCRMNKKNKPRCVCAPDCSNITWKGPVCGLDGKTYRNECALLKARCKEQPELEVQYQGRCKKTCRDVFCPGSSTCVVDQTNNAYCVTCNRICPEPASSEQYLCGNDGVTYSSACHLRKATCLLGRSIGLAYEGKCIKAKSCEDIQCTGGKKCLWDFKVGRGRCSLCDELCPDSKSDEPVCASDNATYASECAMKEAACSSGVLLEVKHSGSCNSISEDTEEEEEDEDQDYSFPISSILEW
Focal adhesion kinase 1 (Homo sapiens), sequence (Q05397 whole entry, looked up): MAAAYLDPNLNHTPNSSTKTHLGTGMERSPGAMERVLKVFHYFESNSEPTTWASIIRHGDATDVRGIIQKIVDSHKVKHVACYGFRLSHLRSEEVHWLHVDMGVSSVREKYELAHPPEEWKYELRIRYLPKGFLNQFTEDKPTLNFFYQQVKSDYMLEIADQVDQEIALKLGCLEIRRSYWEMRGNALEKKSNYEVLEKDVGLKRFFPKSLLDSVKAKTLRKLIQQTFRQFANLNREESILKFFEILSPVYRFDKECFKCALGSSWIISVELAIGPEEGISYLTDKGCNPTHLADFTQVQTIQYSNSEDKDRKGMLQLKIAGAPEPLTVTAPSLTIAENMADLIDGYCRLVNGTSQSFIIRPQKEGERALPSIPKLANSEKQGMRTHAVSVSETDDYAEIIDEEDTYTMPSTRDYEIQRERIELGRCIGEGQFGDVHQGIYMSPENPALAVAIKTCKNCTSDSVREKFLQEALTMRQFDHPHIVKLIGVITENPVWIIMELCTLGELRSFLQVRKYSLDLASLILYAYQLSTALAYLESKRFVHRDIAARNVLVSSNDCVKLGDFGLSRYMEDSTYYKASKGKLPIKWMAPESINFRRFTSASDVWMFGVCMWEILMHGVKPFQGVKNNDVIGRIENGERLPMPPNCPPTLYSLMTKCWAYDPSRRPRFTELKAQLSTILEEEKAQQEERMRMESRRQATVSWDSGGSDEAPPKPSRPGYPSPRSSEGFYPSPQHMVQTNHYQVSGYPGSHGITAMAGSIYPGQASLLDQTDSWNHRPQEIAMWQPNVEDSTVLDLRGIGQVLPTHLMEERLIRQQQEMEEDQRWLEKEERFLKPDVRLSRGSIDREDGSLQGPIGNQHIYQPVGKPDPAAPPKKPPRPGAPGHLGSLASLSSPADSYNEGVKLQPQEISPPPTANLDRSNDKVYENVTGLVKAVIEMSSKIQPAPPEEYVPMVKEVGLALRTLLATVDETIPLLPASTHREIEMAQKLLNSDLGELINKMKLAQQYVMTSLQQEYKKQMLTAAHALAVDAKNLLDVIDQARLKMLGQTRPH
Streptavidin (Streptomyces avidinii), sequence (P22629 whole entry, looked up): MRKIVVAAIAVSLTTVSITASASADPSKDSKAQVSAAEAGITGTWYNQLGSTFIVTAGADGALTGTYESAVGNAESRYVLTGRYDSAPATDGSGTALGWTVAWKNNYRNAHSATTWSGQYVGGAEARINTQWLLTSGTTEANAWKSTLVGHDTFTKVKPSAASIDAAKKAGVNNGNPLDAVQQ
Torsin-1A (Homo sapiens), sequence (O14656 whole entry, looked up): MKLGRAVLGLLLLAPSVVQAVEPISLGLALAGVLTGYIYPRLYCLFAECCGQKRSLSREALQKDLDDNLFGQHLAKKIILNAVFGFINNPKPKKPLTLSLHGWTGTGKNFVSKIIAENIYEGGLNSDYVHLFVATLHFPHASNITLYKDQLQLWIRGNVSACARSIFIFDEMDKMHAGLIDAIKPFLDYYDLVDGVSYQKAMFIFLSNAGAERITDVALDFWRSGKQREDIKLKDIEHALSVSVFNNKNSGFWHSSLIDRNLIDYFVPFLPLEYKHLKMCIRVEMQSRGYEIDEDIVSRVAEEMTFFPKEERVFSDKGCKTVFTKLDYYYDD

Compound: COc1ccc([Si](C)(C)[C@H]2[C@H](CCn3cc([C@H](O)c4ccccc4)nn3)O[C@@]3(C(=O)N(Cc4ccc(N5CCC5=O)cc4)c4ccccc43)[C@@H]2C)cc1
- composite z-score [1]: 0.814
- composite z-score [2]: 0.578
- composite z-score [3]: -0.441
- composite z-score [4]: -0.116
- composite z-score [5]: 1.25
- composite z-score [6]: 1.47
- z-score [7]: 0.527
- composite z-score [8]: 1.18
- composite z-score [9]: 0.264
- z-score [10]: 0.465 (inactive)
- composite z-score [11]: 0.826
- z-score [12]: -3.89 (inactive)
- z-score [13]: 0.572 (inactive)
- z-score [14]: 0.31 (inactive)
- z-score [15]: -1.05 (inactive)
- composite z-score [16]: -0.503
- composite z-score [17]: -0.128
- composite z-score [18]: 0.441
- composite z-score [19]: 0.489
- composite z-score [20]: 1.83

Compound: Cc1c(NC(=O)/C(C#N)=C/C=C/c2ccccc2[N+](=O)[O-])c(=O)n(-c2ccccc2)n1C
- composite z-score [1]: 0.526
- composite z-score [2]: 0.876
- composite z-score [3]: 1.01
- composite z-score [4]: 0.867
- composite z-score [5]: 0.771
- composite z-score [6]: 0.334
- z-score [7]: 0.511
- composite z-score [8]: 0.557
- composite z-score [9]: 0.154
- z-score [10]: -4.64 (inactive)
- composite z-score [11]: -0.145
- z-score [12]: -3.01 (inactive)
- z-score [13]: 0.365 (inactive)
- z-score [14]: -0.0243 (inactive)
- z-score [15]: 25.4 (active)
- composite z-score [16]: 0.293
- composite z-score [17]: -0.176
- composite z-score [18]: 0.185
- composite z-score [19]: 0.331
- composite z-score [20]: 0.844

Compound: O=C1O[C@@H](c2ccccc2)[C@@H](c2ccccc2)N2[C@@H](c3ccc(O)cc3)[C@]3(C(=O)Nc4ccccc43)[C@@H](C(=O)Nc3nc4ccccc4s3)[C@H]12
- composite z-score [1]: 1.07
- composite z-score [2]: 1.18
- composite z-score [3]: 0.708
- composite z-score [4]: 0.975
- composite z-score [5]: 1.2
- composite z-score [6]: 0.398
- z-score [7]: -2.38
- composite z-score [8]: 0.745
- composite z-score [9]: 0.634
- z-score [10]: -1.1 (inactive)
- composite z-score [11]: 1.09
- z-score [12]: -4.19 (inactive)
- z-score [13]: -1.87 (inactive)
- z-score [14]: 0.389 (inactive)
- z-score [15]: -0.0768 (inactive)
- composite z-score [16]: 0.243
- composite z-score [17]: -0.128
- composite z-score [18]: 0.0151
- composite z-score [19]: 0.325
- composite z-score [20]: 0.183

Compound: O=C(CS)NCCCCCCNC(=O)[C@H]1C[C@H]2C(=O)N[C@@H](Cc3ccccc3)C(=O)N2[C@H]1c1cccc(OCCO)c1
- composite z-score [1]: 2.12
- composite z-score [2]: 1.24
- composite z-score [3]: 0.127
- composite z-score [4]: 0.93
- composite z-score [5]: 1.39
- composite z-score [6]: 1.61
- z-score [7]: -0.66
- composite z-score [8]: 1.14
- composite z-score [9]: 0.772
- z-score [10]: -1.91 (inactive)
- composite z-score [11]: 1.02
- z-score [12]: 0.0054 (inactive)
- z-score [13]: -0.885 (inactive)
- z-score [14]: 0.285 (inactive)
- z-score [15]: -0.579 (inactive)
- composite z-score [16]: 1.22
- composite z-score [17]: 0.177
- composite z-score [18]: 0.78
- composite z-score [19]: 1.06
- composite z-score [20]: 1.72

Compound: CC(C)N1C(=O)[C@@]2(c3ccc([N+](=O)[O-])cc3)CC(=O)N(C3CCCCC3)[C@@H]2c2ccc(CO)cc21
- composite z-score [1]: 0.111
- composite z-score [2]: -0.695
- composite z-score [3]: -0.0713
- composite z-score [4]: -0.387
- composite z-score [5]: 1.03
- composite z-score [6]: 0.356
- z-score [7]: -0.24
- composite z-score [8]: 0.297
- composite z-score [9]: -0.246
- z-score [10]: 1.1 (inactive)
- composite z-score [11]: -0.0311
- z-score [12]: -0.311 (inactive)
- z-score [13]: -1.16 (inactive)
- z-score [14]: -0.464 (inactive)
- z-score [15]: -0.144 (inactive)
- composite z-score [16]: -0.196
- composite z-score [17]: -0.045
- composite z-score [18]: -0.36
- composite z-score [19]: -0.123
- composite z-score [20]: 1.02

Compound: COc1ccc([Si](C)(C)[C@H]2[C@H](CCn3cc([C@H](O)c4ccccc4)nn3)O[C@@]3(C(=O)N(Cc4ccc(N5CCOC5=O)cc4)c4ccccc43)[C@@H]2C)cc1
- composite z-score [1]: -0.194
- composite z-score [2]: -0.993
- composite z-score [3]: -0.775
- composite z-score [4]: -0.231
- composite z-score [5]: -0.988
- composite z-score [6]: -0.785
- z-score [7]: 1.26
- composite z-score [8]: -0.919
- composite z-score [9]: -0.0383
- z-score [10]: -0.278 (inactive)
- composite z-score [11]: -0.271
- z-score [12]: -1.3 (inactive)
- z-score [13]: -0.434 (inactive)
- z-score [14]: 0.804 (inactive)
- z-score [15]: -0.889 (inactive)
- composite z-score [16]: -0.303
- composite z-score [17]: -0.208
- composite z-score [18]: -0.995
- composite z-score [19]: -1.35
- composite z-score [20]: -0.25

Compound: COc1ccc([Si](C)(C)[C@@H]2[C@@H](CCO)O[C@]3(C(=O)N(Cc4cccc(N5C(=O)c6ccccc6Oc6ccccc65)c4)c4ccccc43)[C@H]2C)cc1
- composite z-score [1]: 0.106
- composite z-score [2]: 0.502
- composite z-score [3]: 0.121
- composite z-score [4]: -0.0703
- composite z-score [5]: -0.672
- composite z-score [6]: -0.559
- z-score [7]: -0.368
- composite z-score [8]: 0.135
- composite z-score [9]: 0.413
- z-score [10]: -1.26 (inactive)
- composite z-score [11]: -0.193
- z-score [12]: -5.77 (inactive)
- z-score [13]: -1.34 (inactive)
- z-score [14]: 6.17 (inactive)
- z-score [15]: 0.291 (inactive)
- composite z-score [16]: -0.313
- composite z-score [17]: -0.251
- composite z-score [18]: -0.133
- composite z-score [19]: -0.548
- composite z-score [20]: -0.264

Compound: CN1C(=O)[C@@]2(CCS(=O)(=O)c3ccccc3)N=C(c3ccc(OCCCO)cc3)O[C@H]2c2ccccc21
- composite z-score [1]: 3.54
- composite z-score [2]: 1.26
- composite z-score [3]: 0.582
- composite z-score [4]: 0.974
- composite z-score [5]: 1.29
- composite z-score [6]: 0.394
- z-score [7]: 1.15
- composite z-score [8]: 0.358
- composite z-score [9]: 1.01
- z-score [10]: -0.899 (inactive)
- composite z-score [11]: 0.388
- z-score [12]: -4.49 (inactive)
- z-score [13]: -0.413 (inactive)
- z-score [14]: 0.0918 (inactive)
- z-score [15]: -0.196 (inactive)
- composite z-score [16]: 1.8
- composite z-score [17]: -0.0384
- composite z-score [18]: 1.55
- composite z-score [19]: 0.397
- composite z-score [20]: 0.203

Compound: C=CCOC(=O)[C@H]1[C@@H]2C(=O)O[C@@H](c3ccccc3)[C@@H](c3ccccc3)N2[C@@H](c2ccc(OCCOC(=O)[C@H]3C[C@H]4C(=O)N[C@@H](Cc5ccccc5)C(=O)N4[C@H]3c3cccc(OCCO)c3)cc2)[C@]12C(=O)Nc1ccc(I)cc12
- composite z-score [1]: 2.34
- composite z-score [2]: 1.16
- composite z-score [3]: 0.41
- composite z-score [4]: 0.948
- composite z-score [5]: 1.2
- composite z-score [6]: 1.71
- z-score [7]: -1.41
- composite z-score [8]: 1.35
- composite z-score [9]: 0.324
- z-score [10]: -0.65 (inactive)
- composite z-score [11]: 0.971
- z-score [12]: -0.441 (inactive)
- z-score [13]: -0.283 (inactive)
- z-score [14]: 0.688 (inactive)
- z-score [15]: 0.144 (inactive)
- composite z-score [16]: 0.309
- composite z-score [17]: -0.0112
- composite z-score [18]: 0.703
- composite z-score [19]: 0.815
- composite z-score [20]: 2.16
